Assay outcomes from PubChem BioAssay.
Rows were chosen to be rich in hits. Some 3.5% of all compounds tested hit in one or more screens of this group.
TEAD-YAP inh: TEAD-YAP interaction inhibition; actives 1.4% (n = 640,000); inhibition, % at 9.12 µM; HEK-TIYL cells, TEAD-Gal4/YAP UAS-luciferase luminescence; in the data active = inhibition above about 32%;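 also: 0% = median of test compound wells and 100% = reference inhibitor wells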
MITF primary: human MITF inhibition, primary screen. O75030. AlphaScreen MITF homodimerization, bead proximity signal. AID 1259374. actives 0.91% (n = 650,000). inhibition, % at 2.6 µM; in the data active = inhibition above about 50%;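 also: 0% = vehicle wells with protein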
FBW7 activator: human FBW7 E3 ligase activation, primary screen. actives 0.13% (n = 650,000). normalized activity (activation), % at 26.1 µM. AlphaScreen FBW7–phospho-cyclin E peptide binding, activator screen; in the data active = normalized activity above about 1.9%;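 also: purified mutant Fbw7 with reduced substrate affinity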
GPR151 activ: human GPR151 activation | actives 1% (n = 650,000) | AID 1508602 | PathHunter beta-arrestin GPR151 cells, luminescence | Q8TDV0 | activation, % at 11.2 µM; in the data active = activation above about 4.9%;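 also: 0% = median of compound wells and 100% = cells with positive control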
GPR151 conf act: confirmation of human GPR151 activators. GPR151 PathHunter beta-arrestin cells, luminescence, 90 min; % of EA-reagent control over plate median. shares compounds with GPR151 activ. AID 1508609. 6,700 tested, under 10 active. activation, % at 11.2 µM;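 active = mean percent activation across replicates above the confirmation screen cutoff of 4.91%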
GPR119 counter: counter-screen for GPR151 activators: effect on human GPR119; shares compounds with GPR151 activ; GPR119 PathHunter beta-arrestin cells, luminescence, 90 min; 0 = compound-well median, 100 = enzyme-acceptor control; activation, % at 11.2 µM; actives 0.3% (n = 6,700); AID 1508611;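 active = mean percent activation in the counterscreen above 29.09%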;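 also: counterscreen on off-target GPR119 to flag nonselective hits from the GPR151 activator screen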
Target sequence (Q8TDV5 whole entry, looked up): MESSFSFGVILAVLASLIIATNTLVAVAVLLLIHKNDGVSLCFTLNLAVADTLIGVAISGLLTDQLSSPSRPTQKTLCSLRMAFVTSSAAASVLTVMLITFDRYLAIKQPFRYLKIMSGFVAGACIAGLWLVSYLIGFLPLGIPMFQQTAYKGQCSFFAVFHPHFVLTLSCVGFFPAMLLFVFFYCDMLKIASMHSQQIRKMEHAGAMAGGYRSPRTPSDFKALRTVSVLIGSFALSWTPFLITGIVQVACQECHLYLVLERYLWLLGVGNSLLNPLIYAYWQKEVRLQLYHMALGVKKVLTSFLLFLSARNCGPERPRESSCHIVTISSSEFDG
* = called active by the depositor; nt = no result shown.

SMILES | TEAD-YAP inh | MITF primary | FBW7 activator | GPR151 activ | GPR151 conf act | GPR119 counter
N#Cc1ccc(Oc2ccc(NC(=O)/C=C\C(=O)O)cc2)cc1 | -5.0 | 5.3 | -0.1 | 5.3* | 0.9 | 9.0
CN1C(=O)[C@H]2CN(C(=O)c3ccccc3)CCN2C(=O)[C@@H]1Cc1ccccc1 | -10.9 | 8.9 | -0.1 | 5.3* | 0.4 | 12.0
Nc1nnc(CC(=O)N/N=C/c2ccc(OCc3ccc([N+](=O)[O-])cc3)cc2)s1 | -2.0 | -4.2 | -0.4 | 0.1 | nt | nt
CCCOc1ccc(/C(O)=C2\C(=O)C(=O)N(CCN(C)C)C2c2ccc(OC)c(OC)c2)c(C)c1 (configuration not stated) | -6.8 | -5.7 | -0.4 | 0.6 | nt | nt
COC(CN(C)c1ccc(-c2ccc(Cl)cc2)cn1)OC | -41.3 | 23.0 | 0.7 | -1.0 | nt | nt
CCC(C)NS(=O)(=O)c1ccc2c(c1)oc(=O)n2C (configuration not stated) | -14.1 | -10.6 | 0.2 | -2.1 | nt | nt
CCC(=O)N1CCc2cc(S(=O)(=O)CCC(=O)NC3CCCCCC3)ccc21 | -7.0 | 4.8 | 0.1 | 5.0* | 0.0 | 0.9
COc1cccc2sc(=NC(=O)c3ccc([N+](=O)[O-])s3)n(C)c12 | -3.1 | -14.8 | -0.1 | 1.3 | nt | nt
Cc1nn(C)c(C)c1-c1nc(NCCCN2CCCC2=O)c2ncn(C3CCCCC3)c2n1 | -14.6 | -11.5 | 0.1 | 5.8* | -0.7 | -7.6
CCC(=O)Nc1ccc2c(c1)C(=O)N(C1CCCCC1)C2=O | -12.9 | -1.4 | -0.1 | 0.0 | nt | nt
Cc1ccc(N(C(C)C(=O)NC2CCCCC2)S(C)(=O)=O)cc1C (configuration not stated) | 1.5 | -12.4 | -0.1 | 6.6* | 1.1 | 8.2
COc1cccc(N2CCN(Cc3ccco3)CC2)c1 | -5.5 | 23.4 | -0.2 | -0.9 | nt | nt
O=C(c1ccccc1)N1CCN(C(=O)c2cc3c(s2)CCCCC3)CC1 | 1.8 | 7.6 | 0.3 | -1.0 | nt | nt
O=C(c1ccc(Br)cc1)C1C2C(=O)C3OCC(O3)C12 (configuration not stated) | -23.0 | -4.4 | 0.0 | 8.0* | 1.3 | 14.2
O=C(CNC(=O)c1cccs1)OCc1c(Cl)cccc1Cl | 1.2 | -8.0 | -0.1 | 5.4* | 0.2 | -3.4
CN1C(=O)C(C)(C)c2cc(S(=O)(=O)N3CCN(c4ccccc4F)CC3)ccc21 | -9.0 | 1.3 | -0.3 | 5.1* | 0.3 | 4.5
CCCNCCC1CCC(=O)N1CCc1cccc(OC)c1 (configuration not stated) | -11.2 | 8.6 | -0.1 | 6.7* | -0.6 | 10.1
O=C(NCCN1CCOCC1)C1CCN(c2ccc(N3CCOCC3)nn2)CC1 | -3.7 | 13.3 | 0.0 | -0.6 | nt | nt
O=C(CSc1ccccc1)Nc1cccc(F)c1 | -47.8 | 4.0 | 0.1 | -1.1 | nt | nt
c1cc2c(cc1OCCNC1CCCC1)CCC2 | 0.8 | -43.6 | -0.1 | 6.5* | -0.1 | -2.0
Oc1ccccc1CNc1cc2c(cc1Br)OCCO2 | -1.6 | 9.6 | -0.3 | 19.0* | 0.3 | -1.6
CC(=O)COc1ccc2c(oc(=O)c3ccccc32)c1C | -75.2 | -8.0 | -0.1 | 7.0* | 0.4 | 12.9
Cc1ccccc1-n1c(=O)cc(NCCCn2ccnc2)[nH]c1=O | 0.2 | 8.5 | -0.3 | 13.6* | 0.6 | 3.5
O=C(OCc1ccccc1)c1ccc(OC(=O)c2cc3ccccc3oc2=O)cc1 | 10.8 | -19.0 | 0.1 | 6.6* | -0.2 | -2.0
Cc1ccn2c(CNCCN3CCNC3=O)c(C(=O)N3CCCCCC3)nc2c1 | 9.7 | 14.8 | 0.2 | 0.5 | nt | nt
SMILES | TEAD-YAP inh | MITF primary | FBW7 activator | GPR151 activ | GPR151 conf act | GPR119 counter
CCOc1ccc(/C(O)=C2\C(=O)C(=O)N(c3nc(C)c(C(=O)OC)s3)C2c2ccc(C)cc2)cc1C (configuration not stated) | -2.3 | 6.7 | -0.1 | 5.0* | -0.6 | 0.2
O=S(=O)(c1ccccc1C(F)(F)F)N1c2cccc3cccc(c23)S1(=O)=O | -11.6 | -3.3 | -0.2 | -0.3 | nt | nt
COc1ccc(OC)c(NC(=O)c2cn(-c3ccc(Cl)cc3)c(=O)c3ccccc23)c1 | 0.3 | 12.7 | 0.1 | 2.9 | nt | nt
COc1ccccc1C1N(c2cc(Cl)ccc2OC)C(=O)C2CCCN21 (configuration not stated) | 1.3 | 3.9 | 0.0 | 6.8* | -0.6 | -7.6
Cc1ccc(NC(=O)c2cnccn2)c(Br)c1 | -37.5 | 6.4 | 0.1 | 6.4* | -1.3 | -12.1
CNC(=O)c1c(NC(=O)c2ccccc2F)sc2c1CCCC2 | -5.0 | 2.1 | 0.1 | -0.8 | nt | nt
CC(C)Oc1ccc(C(=O)NCCC(=O)O)cc1 | -13.4 | 16.4 | 0.5 | 0.7 | nt | nt
CCC(CC)NC(=O)c1cc([N+](=O)[O-])ccc1N1CCOCC1 | 8.9 | 3.5 | 0.0 | 0.9 | nt | nt
COCCNC(=O)CN(C(=O)CCC(=O)Nc1ccccn1)c1ccc2c(c1)OCO2 | -4.6 | 8.3 | 0.4 | -0.8 | nt | nt
CC(=O)Nc1ccc(-c2nc3cc(C)ccc3o2)cc1 | -46.5 | -2.4 | 0.1 | -1.4 | nt | nt
CCOc1ccc(C(=O)CCN(C)C)cc1 | 5.5 | -22.4 | -0.1 | -0.1 | nt | nt
COc1ccc(CCn2c(=O)[nH]c3cc(C(=O)NCc4ccco4)ccc3c2=O)cc1OC | 2.9 | 8.8 | 0.2 | 6.1* | -0.4 | -3.7
CCOC(=O)c1sc(NC(=O)CCCCCN2C(=O)c3ccccc3C2=O)c(C(=O)OCC)c1C | 6.5 | -13.7 | -0.1 | -0.2 | nt | nt
CC(C)CCOC(=O)c1ccc2c(c1)C(=O)N(c1ccc([N+](=O)[O-])cc1)C2=O | -0.4 | 13.6 | 0.0 | 1.5 | nt | nt
CCCOC(=O)c1ccc(Nc2c(C(=O)OCC)cnc3ccc(C(=O)OCC)cc23)cc1 | 0.6 | 1.9 | -0.2 | 0.2 | nt | nt
COc1cc(N)c(Cl)cc1C(=O)OCCOc1ccc(Br)cc1 | 3.9 | 7.3 | 0.0 | 19.8* | -0.6 | 0.4
Cc1ccccc1CN1CCC(N2CCCC2)CC1 | -0.5 | 47.2 | 0.2 | -0.9 | nt | nt
COc1ccccc1-c1cc(N)n(S(=O)(=O)c2cccc([N+](=O)[O-])c2)n1 | -4.0 | -5.7 | -0.1 | -0.4 | nt | nt
COC(=O)c1cc(OC)c(OC)cc1NC(=O)c1cc(Cl)ccc1Cl | -8.2 | -2.5 | -0.1 | 6.3* | 0.8 | 2.4
CN1C(=O)c2ccc(C(=O)Nc3ccc(Br)cc3C(=O)O)cc2C1=O | 8.6 | -1.9 | -0.2 | 7.9* | -0.3 | 2.0
CCOC(=O)c1ccc(-n2c(C)c3c(OCC)cccc(=O)c3c2C)cc1 | -2.5 | -0.6 | -0.2 | 2.7 | nt | nt
CCOC(=O)c1c(C)[nH]c(C(=O)C(C)Nc2ccccc2OCC)c1C (configuration not stated) | -2.6 | 5.4 | -0.3 | -0.2 | nt | nt
CCN(CC)CCN(C)Cc1ccccc1C | 2.9 | 9.3 | -0.2 | 5.0* | -0.5 | -0.1
O=C(CC1C(=O)NCCN1Cc1ccc2ccccc2c1)NC1CCOCC1 (configuration not stated) | 9.6 | 6.9 | -0.1 | 0.2 | nt | nt
O=c1cc(CSCc2ccc(Cl)c(Cl)c2)nc2ccccn12 | 0.7 | -5.2 | 0.6 | 1.7 | nt | nt
COc1ccc(-c2noc(CSc3nc(N)c(-c4ccccc4)c(=O)[nH]3)n2)cc1OC | 5.5 | -11.5 | -0.1 | 5.7* | -0.3 | -1.1
